The text below walks through data of PubChem BioAssay (NCATS).

Records with an inconclusive call do not appear. Unmarked numbers belong to inactive results. The source made the active and inactive calls. Calls come from the whole dose curve; as a rule, active = well fitted curve in the direction sought with a large enough effect; inconclusive = small, poorly fitted or top-dose-only effect, or another doubt; inactive = no such curve, though single readings can be large; an effect the other way counts as inactive or inconclusive.

Experiment [1] concerns the target Cellular tumor antigen p53 (Homo sapiens) (UniProt P04637). The experiment is described as follows: Primary qHTS for small molecule compounds that upregulate eGFP-tagged delta133p53alpha (in N-terminal) cells. (AID 2060322).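 For activation: cells pre-induced with doxycycline then dosed without doxycycline; series mostly up to about 56 µM; 0% = DMSO vehicle and 100% = reference activator.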 Note: nearly all actives have a fitted effect of over 75% in size. Note: potency is the fitted concentration of half-maximal effect. Conditions: NCI-H358 eGFP-delta133p53alpha fluorescence, 24 h; activation: stronger effect = higher value. The gist of the method:
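NCI-H358 cells pre-induced 24 h with 10 ng/ml doxycycline for eGFP-delta133p53alpha, plated dox-free and exposed 24 h at 37C to titrated compounds. Fixed, Hoechst-stained; gated GFP peak intensity by laser scanning cytometry, normalized to DMSO (0%) and 57.5 uM 5-azacytidine (100%).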
In general terms: In qHTS, concentration-response curves come from the screen itself.

Experiment [2] has as its target Aldehyde dehydrogenase, mitochondrial (Homo sapiens) (UniProt P05091). The experiment is described as follows: qHTS for Inhibitors of the Aldehyde Dehydrogenase Family (ALDH2) Primary screen (AID 2061308).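 Note: plate controls were vehicle for no effect and reference inhibitor for full effect; nearly all actives have a fitted effect of over 55% in size.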
Experiment [3] deals with Retinaldehyde dehydrogenase 3 (Homo sapiens) (UniProt P47895). The experiment can be described thus: qHTS for Inhibitors of the Aldehyde Dehydrogenase Family (ALDH1A3) Primary screen (AID 2061315).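 Note: plate controls were DMSO vehicle for no effect and reference inhibitor for full effect.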

Sequence of Cellular tumor antigen p53 (Homo sapiens) (P04637 whole entry, looked up): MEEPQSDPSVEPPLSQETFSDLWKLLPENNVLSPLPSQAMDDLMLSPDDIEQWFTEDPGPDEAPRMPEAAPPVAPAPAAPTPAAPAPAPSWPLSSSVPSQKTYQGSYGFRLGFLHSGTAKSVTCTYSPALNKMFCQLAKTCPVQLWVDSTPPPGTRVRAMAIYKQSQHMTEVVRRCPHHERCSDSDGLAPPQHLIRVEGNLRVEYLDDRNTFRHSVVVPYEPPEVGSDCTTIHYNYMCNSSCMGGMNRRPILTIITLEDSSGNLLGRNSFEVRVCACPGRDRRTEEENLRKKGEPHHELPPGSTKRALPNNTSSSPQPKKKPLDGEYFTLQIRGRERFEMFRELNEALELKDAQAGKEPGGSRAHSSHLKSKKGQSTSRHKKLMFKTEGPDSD

As for `COc1c2c(c(CO)c3c1C(=O)OC3)OC1(C)CCC3(O)C(C)(C)OC(=O)CCC3(C)C1C2` (stereo unspecified), the activation in experiment [1] is -16%. For the same compound, the Potency entry in experiment [2] and in experiment [3] was “inactive” each time.
For the compound `COc1ccc([C@H]2OC[C@H]3O[C@@H](O[C@H]4[C@@H]2NC[C@@H]4O)[C@H](O)[C@H]3O)cc1`, the Potency in experiment [1] is 5.24 µM (active). For the same compound, the Potency entry in experiment [2] and in experiment [3] was “inactive” in each case.
`COc1cccc(-c2cn(-c3ccc(CCN4CCC(O)CC4)cc3)c3ncnc(N)c23)c1`: the Potency in experiment [1] is 6.01 µM (active). Moreover, the Potency result in experiment [2] and in experiment [3] was “inactive” throughout.
Turning to `C=CC(C)(O)CC/C=C(\C)C(=O)OC1C(O)C(CO)OC(OC(=O)C23CCC(C)(C)CC2C2=CCC4C5(C)CCC(OC6OC(COC7OCC(OC(C)=O)C(O)C7OC7OC(COC(C)=O)C(O)C(O)C7OC(C)=O)C(O)C(O)C6OC6OCC(O)C(O)C6O)C(C)(C)C5CCC4(C)C2(C)C(O)C3O)C1OC1OCC(OC2OCC(O)C(OC3OCC(O)C(O)C3O)C2O)C(O)C1O` (stereo unspecified), the activation in experiment [1] was -12.2%. Further, the activity change, negative = inhibition in experiment [2] was 11.4% [at 11.2 µM]; in experiment [3] it was 12.6% [at 11.2 µM].
As to `C[C@@H]1O[C@@H](O[C@H]2[C@H](OC(=O)[C@]34CCC(C)(C)C[C@H]3C3=CCC5[C@@]6(C)C[C@H](O)[C@H](O[C@@H]7O[C@H](C(=O)O)[C@@H](O)[C@H](O)[C@H]7O)[C@@](C)(CO)C6[C@H](O)C[C@@]5(C)[C@]3(C)C[C@H]4O)O[C@@H](CO)[C@@H]2O)[C@H](O)[C@H](O)[C@H]1O[C@@H]1OC[C@@H](O)[C@H](O[C@H]2OC[C@](O)(CO)[C@H]2O)[C@H]1O` (stereo partly specified), in experiment [1], the activation was 21.4%. The activity change, negative = inhibition in experiment [2] was 4.26% [at 11.2 µM]; in experiment [3], 16.1% [at 11.2 µM].
Consider `CCNC(=O)C1OC(n2cnc3c(N)nc(NCCc4ccc(CCC(=O)O)cc4)nc32)C(O)C1O` (stereo unspecified), for which the activation in experiment [1] is -5.73%. Moreover, the Potency entry in experiment [2] and in experiment [3] was “inactive” throughout.
As for `CCNC(=O)Nc1ccc(-c2nc3c(c(N4CCOCC4C)n2)CCN(C2COC2)C3)cc1` (stereo unspecified), the activation in experiment [1] was 12.4%. Besides, the Potency entry in experiment [2] and in experiment [3] was “inactive” in each case.
`CC1=CC[C@@]2(C)CC[C@@](O)(C(C)C)[C@@H]2[C@@H](O)C1`: the activation in experiment [1] was 11.5%. In addition, the Potency result in experiment [2] and in experiment [3] was “inactive” throughout.
Turning to `C[C@@H]1O[C@@H](O[C@H]2[C@H](OC(=O)[C@]34CCC(C)(C)C[C@H]3C3=CCC5[C@@]6(C)CC[C@H](O[C@@H]7O[C@H](CO[C@@H]8OC[C@H](O)[C@H](O)[C@H]8O)[C@@H](O)[C@H](O)[C@H]7O)C(C)(C)C6CC[C@@]5(C)[C@]3(C)C[C@H]4O)OC[C@@H](O)[C@@H]2O)[C@H](O)[C@H](O[C@@H]2OC[C@](O)(CO)[C@H]2O)[C@H]1O[C@@H]1OC[C@H](O)[C@H](O[C@@H]2OC[C@@H](O)[C@H](O)[C@H]2O)[C@H]1O` (stereo partly specified), the activation in experiment [1] was 5.36%. The activity change, negative = inhibition in experiment [2] is 7.19% [at 11.2 µM]; in experiment [3], 10.7% [at 11.2 µM].
With `COC1C=C(C)C(O)(CO)C2(C)CCCC(C)(C)C12` (stereo unspecified), the activation in experiment [1] was 13%. For the same compound, the Potency entry in experiment [2] and in experiment [3] was “inactive” in each case.
On to `CCNC(=O)Nc1ccc(-c2nc3c(c(N4CCOC[C@@H]4C)n2)CCN(c2ncccn2)C3)cc1`, for which the activation in experiment [1] is -14.3%. Moreover, the Potency entry in experiment [2] and in experiment [3] was “inactive” each time.
With `CC1(C)CC[C@]2(C(=O)O)CC[C@]3(C)C(=CCC4[C@@]5(C)C(=O)C[C@H](O)[C@@](C)(CO)C5CC[C@]43C)[C@@H]2C1` (stereo partly specified), the activation in experiment [1] was -11.5%. Further, the Potency result in experiment [2] and in experiment [3] was “inactive” in each case.
Consider `COc1cc(O)cc(C)c1C(=O)OC1C(CO)OC(OC2C(O)C(O)C(O)C(O)C2O)C(O)C1O` (stereo unspecified), for which the activation in experiment [1] is -29%. Besides, the Potency entry in experiment [2] and in experiment [3] was “inactive” in each case.
Take `CC1CCCC(O)CC(=O)c2c(O)cc(O)cc2CC(=O)O1` (stereo unspecified): in experiment [1], the activation was 4.58%. In addition, the Potency result in experiment [2] and in experiment [3] was “inactive” each time.
As for `CC1OC(O[C@H]2[C@@H](O)C[C@@]3(C)C([C@H](O)C[C@]4(C)C3CC=C3C5CC(C)(C)CC[C@]5(C(=O)OC5OC(CO)C(O)C(O)C5OC5OCC(OC6OCC(OC7OCC(O)C(O)C7O)C(O)C6O)C(OC6OCC(O)(CO)C6O)C5O)CC[C@]34C)[C@]2(C)CO)C(O)C(O)C1O` (stereo partly specified), the activation in experiment [1] is -6.11%. The results for the activity change, negative = inhibition in experiment [2] and in experiment [3] were -1.36% [at 11.2 µM] and -4.53% [at 11.2 µM], respectively.
For the compound `Cn1ccnc1CCOC(c1cc2nccc(C(=O)O)c2[nH]1)c1ccccc1Cl` (stereo unspecified), the activation in experiment [1] is -5%. Also, the Potency entry in experiment [2] and in experiment [3] was “inactive” each time.
In the case of `Cc1ccc(Nc2nnc(-c3ccc([N+](=O)[O-])cc3)o2)cc1Cl`, the activation in experiment [1] was 9.82%. Moreover, the Potency entry in experiment [2] and in experiment [3] was “inactive” in each case.
